Measured values taken from PubChem BioAssay AID598 (SRMLSC, 2007).
In all, about 85,000 compounds went through this assay and about 5,100 (6%) were called active. For the sample, actives were picked, then their nearest neighbours and some compounds at random. A number with no mark means an inactive call.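 How the source made its calls: active means viability at or below 40%; inactive means viability above 40%.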

Experiment: H69AR cell viability reduction – human, 86K library, primary screen (AID 598);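 further: multidrug resistant small cell line overexpressing MRP-1 efflux transporter; 100% = mean luminescence of untreated control wells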
Conditions: H69AR lung tumor viability, ATP luminescence, 72 h; at 10 µM; stronger effect = lower value

Compound	viability
CCOc1ccccc1C(=O)NC1CC2CCCC(C1)N2Cc1ccccc1 (stereo not drawn)	72.2%
COc1cccc2cc(C(=O)N3CCN(C(=O)c4ccccc4)CC3)c(=O)oc12	89.3%
OC(COc1ccccc1)Cn1cc(Br)cn1 (stereo not drawn)	109%
OC(CNCC1CCCO1)Cn1c2ccc(Br)cc2c2cc(Br)ccc21 (stereo not drawn)	1.09% (active)
NNC(=O)C1CCCn2c1nc1sc3c(c1c2=O)CCCC3 (stereo not drawn)	91.5%
COCCOC(=O)C1=C(C)N=c2s/c(=C\c3cccs3)c(=O)n2C1c1cccs1 (stereo not drawn)	80.7%
Cc1nnc(SCC(=O)N2CCc3ccccc3C2)s1	85.3%
Cc1ccc(S(=O)(=O)N2CCC(C(=O)NCC3CCCO3)CC2)cc1 (stereo not drawn)	105%
CC(C)C(=O)NC(NC(=S)NC1CCS(=O)(=O)C1)C(Cl)(Cl)Cl (stereo not drawn)	102%
COc1ccccc1Nc1nc(N)nc(CN(C)C2CCCCC2)n1	87.4%
COc1ccccc1NS(=O)(=O)N(C)C	104%
CN(C)c1ccc(CNC2C3CC4CC(C3)CC2C4)cc1 (stereo not drawn)	99.4%
COC(=O)c1[nH]c2ccc(Br)cc2c1NC(=O)Oc1ccccc1	80.6%
Cn1c(CCN2CCCCCC2)nc2cc(NC(=O)Nc3ccccc3)ccc21	9.15% (active)
CCOC(=O)N1CCN(C(=O)CN(C2CCCCC2)S(C)(=O)=O)CC1	84.9%
Cc1coc2c(O)cc3c(c12)OC1(N2CCCCC2)C(=O)NCCCC31 (stereo not drawn)	1.27% (active)
N#CC1=C(N)Oc2c(sc3ccccc23)C1c1ccco1 (stereo not drawn)	14.4% (active)
CC(C)(C)C(=O)Cn1c(NCCO)nc2ccccc21	98%
CCCn1c(C(Cc2ccccc2)NC(=O)COC)nc2ccccc21 (stereo not drawn)	92.9%
CCOCN(C(=O)Cn1c(C(C)O)nc2ccccc21)c1c(C)cccc1CC (stereo not drawn)	62.8%
Cn1c(Cn2nnc3ccccc32)nnc1SCC(=O)c1ccccc1F	79.3%
CCOC(=O)N1CCN(C(=O)c2cc3c(-c4ccc(Cl)cc4)nn(C)c3s2)CC1	31.4% (active)
CC1(C)CCc2nc(SCc3ccccc3)c(C#N)cc2C1	81.4%
CCN1CCN(C(c2cccnc2)c2cc(Cl)c3cccnc3c2O)CC1 (stereo not drawn)	102%

Compound	viability
COc1cccc(OCc2cc(/C=N/NC(=O)c3nc(Cl)c(Cl)c(N)c3Cl)ccc2OC)c1	19.7% (active)
CN1CCN(c2nc3c(c(=O)[nH]c(=O)n3C)n2Cc2cccc3ccccc23)CC1	71.9%
CCN1C(=O)C(CC(=O)Nc2cc(C)ccc2C)SC1=Nc1ccc(S(N)(=O)=O)cc1 (stereo not drawn)	97.3%
O=C(NCCOc1ccccc1)c1ccccc1	91.4%
O=C(N/N=C/c1ccc(O)cc1)/C(=C/c1ccc([N+](=O)[O-])cc1)NC(=O)c1ccccc1	88.2%
O=C(Cn1nc(C(F)(F)F)c2c1CCC2)NCc1ccc(F)cc1	104%
CCn1c(CNC(=O)c2ccccc2)nnc1SCC(=O)N1CCN(c2ccccc2)CC1	90.4%
CN(C)C(=O)c1cc(Br)ccc1Cl	100%
Cc1cccc(NC(=O)N(Cc2cc3cc(C)cc(C)c3[nH]c2=O)CC2COCCO2)c1 (stereo not drawn)	47%
Cc1cc(C)c2c(n1)nn1c(N3CCOCC3)cc(C)nc21	72.3%
CC1=NN(/C(=N\c2nnc(C)s2)Nc2ccccc2)[C@H](c2ccc(C)cc2)S1	56.5%
COc1ccccc1C(=O)N1CC2(C)CC1CC(C)(C)C2 (stereo not drawn)	84.2%
CN(C)S(=O)(=O)c1cccc(C(=O)Nc2cccnc2)c1	89.9%
CC1CCc2c(sc3nc4n(c(=O)c23)CCS4)C1 (stereo not drawn)	80.8%
CCN(CC)CCNC(=O)CCCCCn1c(=O)[nH]c2cc(C(=O)OC)ccc2c1=O	102%
CCN(CC)CCn1c(=S)[nH]c2ncccc2c1=O	101%
Cc1ccc(-c2noc(CSc3nnc(-c4ccccc4)n3C)n2)cc1	85.9%
CCn1c(SCC(=O)Nc2ccc(S(=O)(=O)Nc3onc(C)c3C)cc2)nnc1-c1ccccc1	98.3%
CCCn1nnc2sc3c(c2c1=O)CCC(C)C3 (stereo not drawn)	96.7%
CCSc1ccccc1C(=O)NCc1ccc(OC)cc1	92.6%
Nc1nonc1-c1nc2ccccc2n1Cc1ccc(F)cc1	18.4% (active)
CCOC(=O)CN1C(=O)C(=O)c2cc(C)ccc21	20.2% (active)
Cc1ccc(Nc2cc(=O)n(C3CCCCC3)c(=O)[nH]2)cc1C	9.54% (active)
Cc1nnc(SCC(=O)NC(=O)NC2CCCC2)n1N	109%
